Rows were chosen to be rich in hits. Some 2.5% of all compounds tested hit in one or more screens of this group.
Lassa entry inh = inhibitors of Lassa virus binding or cell entry; 300,000 compounds, 1.2% hits; Lassa virus pseudotype entry inhibition, cell reporter; Potency, µM (titrated, usually from 37.9 µM), actives largely listed as inhibitors; AID 540256; calls by dose curve; tested in HEK293 cells; also: nearly all actives have a fitted effect of over 50% in size
VACV mCherry inh = inhibitors of vaccinia virus infection (mCherry reporter signal); Potency, µM (top dose mostly 36.5 µM), actives largely listed as inhibitors; 310,000 compounds, 0.63% hits; Vaccinia virus mCherry reporter infection, fluorescence; AID 720579; calls by dose curve; tested in A549 cells; also: nearly all actives have a fitted effect of over 35% in size
MARV entry inh = Marburg virus entry inhibition; Marburg virus pseudotyped entry inhibition, cell reporter; 300,000 compounds, 1.8% hits; Potency, µM (series often up to 37.8 µM), actives largely listed as inhibitors; AID 540276; calls by dose curve; tested in HEK293 cells
Vaccinia Venus = vaccinia inhibition (Venus reporter); AID 720580; Potency, µM (titrated, usually from 36.5 µM), actives largely listed as inhibitors; 330,000 compounds, 0.46% hits; Vaccinia virus Venus reporter expression, fluorescence; calls by dose curve; tested in A549 cells; also: nearly all actives have a fitted effect of over 30% in size
Of the large screens only hits and unclear results are named; the others gave an inactive call; ! = not active in a repeat.

COc1ccc(CNc2oc(Cc3cccc4ccccc34)nc2C#N)cc1	Lassa entry inh 18µM, MARV entry inh inconclusive (no result: VACV mCherry inh)
Nc1ccc2nc(-c3ccc(O)cc3)sc2c1	Lassa entry inh inconclusive (no result: MARV entry inh)
CCN(CC)c1ccc(-c2nnc(SCC(=O)NCc3ccco3)n2CC)cc1	none (no result: Lassa entry inh, MARV entry inh)
O=C(COc1ccccc1C(=O)Nc1ccccc1)Nc1cccc(Cl)c1	none (no result: Lassa entry inh, MARV entry inh)
COc1cccc(-c2ccnc(-n3ncc(C(=O)NCC(C)(C)CN(C)C)c3C)n2)c1	none (no result: Lassa entry inh, MARV entry inh)
COc1ccc(-c2csc(NC(=O)CC(C)C)n2)cc1	Lassa entry inh 13µM, MARV entry inh inconclusive
COc1ccc(C(=O)NCCC2=CCCCC2)cc1	Lassa entry inh inconclusive, MARV entry inh 7.3µM
CCOc1ccc(CCNC(=O)c2cc3sc(Cl)cc3n2C)cc1OCC	MARV entry inh inconclusive
O=[N+]([O-])c1ccc(Oc2cccnc2)c([N+](=O)[O-])c1	Lassa entry inh inconclusive, MARV entry inh 7.9µM, Vaccinia Venus inconclusive
CCCN1CCN(CCCNC(=O)c2ccc3c(c2)sc2nc(-c4ccc(C)cc4)cn23)CC1	VACV mCherry inh 7.08µM, Vaccinia Venus inconclusive (no result: MARV entry inh)
COc1ccc(CN(Cc2ccccc2)C(=O)c2ccco2)cc1COc1ccc(NC(C)=O)cc1	none (no result: Lassa entry inh, MARV entry inh)
CCCCC#C[C@@H]1C=C[C@H](Oc2ccc(C(=O)OC)cc2)[C@@H](COC(=O)OCC)O1	none (no result: Lassa entry inh, VACV mCherry inh, Vaccinia Venus)
COc1ccc(C=NNC(=O)CCCC(=O)NN=Cc2ccc(OC)c(O)c2)cc1O	none
O=C(O)c1cccc(COc2ccc3c(c2)CCC3)c1	Lassa entry inh 0.366µM, MARV entry inh inconclusive
COc1ccc(C(=O)C[n+]2cccc3cccc(O)c32)cc1	none (no result: Lassa entry inh, MARV entry inh)
Cc1c(Cl)cccc1Nc1nc(NCCO)c2ccccc2n1	Lassa entry inh inconclusive, MARV entry inh 7.9µM
CC12CCC(=O)C=C1CCC1C2C(O)CC2(C)C(c3csc(N)n3)CCC12 (stereo not given)	MARV entry inh 8.9µM
CCCn1c(SCC(=O)c2ccc3c(c2)OCCO3)nnc1-c1ccco1	Lassa entry inh inconclusive
COc1ccc(/C=N\NC(=O)c2ccccc2OC)cc1COc1ccccc1C	MARV entry inh inconclusive
COc1ccc2oc(C(=O)NCCc3ccccc3)c(C)c2c1	Lassa entry inh 0.89µM, MARV entry inh inconclusive
CCOC(=O)c1ccc(NC(=O)CC[C@@H](CC)C(=O)O)cc1	none (no result: Lassa entry inh, VACV mCherry inh, Vaccinia Venus)
CC(C)(C)c1ccc(OCCn2c(CCNC(=O)C3CCCCC3)nc3ccccc32)cc1	Vaccinia Venus inconclusive (no result: Lassa entry inh, MARV entry inh)
CC(NC(=O)CSc1ncccn1)c1ccc(Cl)cc1Cl (stereo not given)	none
CCC(c1nnnn1Cc1ccc(F)cc1)N1CCN(C2CCCCC2)CC1 (stereo not given)	Lassa entry inh inconclusive, MARV entry inh 13µM (no result: VACV mCherry inh)
CCC1CN2CCc3cc(OC)c(OC)cc3C2CC1CC1NCCc2cc(OC)c(OC)cc21 (stereo not given)	VACV mCherry inh 2.24µM, Vaccinia Venus 2.51µM (no result: Lassa entry inh, MARV entry inh)
Cc1nn(C(C)C)c(C)c1CN1CCCC(C(=O)c2cccc(OC(C)C)c2)C1 (stereo not given)	Lassa entry inh inconclusive, MARV entry inh 13µM
COc1ccc(N2CCN(c3c(S(=O)(=O)c4ccccc4)cnc4ccc(OC)cc34)CC2)cc1	Lassa entry inh inconclusive, MARV entry inh 8.91µM
Cc1cc(C=Nc2ccc(/C=C/c3ccnc4ccccc34)cc2)ccc1N(C)C	none (no result: Lassa entry inh, MARV entry inh)
Cc1ccc(NC(=S)N2CCC(c3ccccc3)C2)c(Cl)c1 (stereo not given)	Lassa entry inh 10µM, MARV entry inh inconclusive
CCCCC1(CCCC)C(=O)NC(=Nc2cccc(C)c2)NC1=O	VACV mCherry inh inconclusive, Vaccinia Venus 10µM
CCC1CN(C(=O)Nc2ccc(C)cc2)c2cc(C)ccc2O1 (stereo not given)	Lassa entry inh inconclusive, MARV entry inh 11.2µM
CCC(NC(=O)c1[nH]c(C)c(C(C)=O)c1C)c1ccc(Br)cc1 (stereo not given)	Lassa entry inh inconclusive, MARV entry inh 8.91µM
COC(=O)C1CCN(Cc2ccc3c(c2)CN(C(=O)c2sc(C)nc2C)CCO3)CC1	none (no result: Lassa entry inh, MARV entry inh)
CC(C)Cn1c(N)c(C(=O)COC(=O)c2cc(C3CC3)nc3ccccc23)c(=O)n(C)c1=O	Lassa entry inh 21µM, Vaccinia Venus inconclusive
C(=N\Nc1nc2ccccc2s1)/c1ccco1	Lassa entry inh inconclusive
NC(=S)N/N=C/c1ccc2ccccc2c1	VACV mCherry inh 0.35µM, MARV entry inh inconclusive, Vaccinia Venus 1µM
CC(CCN1CCCCc2nc(C)c(C)cc21)=NOC[C@@H](O)[C@H]1O[C@@H]2OC(C)(C)O[C@H]2[C@@H]1O	Lassa entry inh inconclusive (no result: VACV mCherry inh, Vaccinia Venus)
COc1ccc(CCNCc2ccc(OCc3ccc(Cl)nc3)c(OC)c2)cc1OC	MARV entry inh 12.6µM (no result: VACV mCherry inh)
O=C(Nc1ccc(Cl)c(Cl)c1)Nc1ccccc1C(=O)O	Lassa entry inh 3.55µM, MARV entry inh inconclusive
Cc1c(C(=O)NCc2ccc(F)cc2)oc2ccc(S(=O)(=O)N3CCOCC3)cc12	MARV entry inh inconclusive (no result: Lassa entry inh)
CCCCNC(=O)Nc1ccc([C@@](O)(C(=O)OCC)C(F)(F)F)cc1	none (no result: Lassa entry inh, VACV mCherry inh, Vaccinia Venus)
CC(/C=N/NC(=O)c1nnn(-c2nonc2N)c1CN(C)C)=C\c1ccco1	none
CC(C)[C@@]1(NC(=O)[C@@H]2C[C@@H]3c4cccc5[nH]cc(c45)C[C@H]3N(C)C2)O[C@@]2(O)[C@@H]3CCCN3C(=O)[C@H](Cc3ccccc3)N2C1=O	Lassa entry inh inconclusive, MARV entry inh 5.62µM!
CCc1ccc(CNc2ccc3c(c2)ncn3C(C)(C)C)cc1	Lassa entry inh 1.8µM, MARV entry inh 10µM
CC[C@@H](C)[C@@H](N)C1=N[C@H](C(=O)N[C@@H](CC(C)C)C(=O)N[C@@H](CCC(=O)O)C(=O)N[C@@H](C(=O)N[C@@H]2CCCCNC(=O)[C@@H](CC(N)=O)NC(=O)[C@@H](CC(=O)O)NC(=O)[C@@H](Cc3cnc[nH]3)NC(=O)[C@@H](Cc3ccccc3)NC(=O)[C@@H]([C@H](C)CC)NC(=O)[C@@H](CCCN)NC2=O)[C@@H](C)CC)CS1	Vaccinia Venus inconclusive (no result: Lassa entry inh, MARV entry inh)
COc1cc(CNc2ccc3[nH]c(=O)[nH]c3c2)cc(Br)c1OCc1ccccc1F	VACV mCherry inh 6.31µM, MARV entry inh inconclusive, Vaccinia Venus inconclusive
COc1ccc(Cn2c(=O)[nH]c3cc(C(=O)NC4CCN(Cc5ccccc5)CC4)ccc32)cc1	MARV entry inh 9.2µM
c1ccc(C2=NNC(=NC3CC3)SC2)cc1	Lassa entry inh 8.2µM, MARV entry inh inconclusive
CC(C)c1ccc(N=c2c([N+](=O)[O-])nn(-c3ccc4c(c3)OCCO4)n2O)cc1	VACV mCherry inh inconclusive
O=C(Nc1ccc(-c2nc3ccccc3s2)cc1)c1cc(-n2cnnc2)ccc1Cl	Lassa entry inh inconclusive, VACV mCherry inh inconclusive, MARV entry inh inconclusive, Vaccinia Venus 7.9µM
CCCCNC(=O)c1ccc(CS(=O)(=O)c2ccc(OC)cc2)o1	none (no result: Lassa entry inh, MARV entry inh)
CC(C)(C)OC(=O)N1CCC[C@H]1c1nnc(SCc2ccccc2Cl)o1	Lassa entry inh inconclusive, Vaccinia Venus inconclusive (no result: VACV mCherry inh)
CC(C)C(NS(C)(=O)=O)c1nnc2n1CCN(Cc1ccc(Cl)cc1)CC2 (stereo not given)	none (no result: Lassa entry inh, MARV entry inh)
CC1=C(C(=O)OC(C)C)C(c2cccnc2)n2ncnc2N1 (stereo not given)	VACV mCherry inh 28.2µM, Vaccinia Venus 28.2µM (no result: Lassa entry inh)

Screening data: PubChem BioAssay, National Center for Advancing Translational Sciences (NCATS)
